The full data set covers some 7,900 targets. This sample favours those with a hit. About 0.6% of all pairs of compound and target were hits. Unmarked numbers belong to inactive results.
What was measured:
Experiment in all cases: log2 fold change, soluble protein after heating vs DMSO (PISA); higher = thermal stabilisation; K562 cells, 10 uM, 30 min; active = over 0.2 and 3.5 SD of the protein, either way, in both replicates (recomputed)
[1] = compound: CS(=O)(=O)c1ccc(-c2cnc(N)c(C(=O)Nc3ccccc3)n2)cc1
Summary of the method: (§1)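 For each measurement, 10 μM compound was applied for 30 min to K562 cells at 2×10^6 cells/mL. Aliquots were heated for 3 min across 48°C-58°C, pooled, and extracted in PBS with 0.5% NP-40 at 4°C; the supernatant after 21,000xg for 90 min was soluble protein. This was quantified by TMTpro 16plex LC-MS/MS with channel sums equalised, and thermal stability was reported relative to control samples from duplicates, on a log2 fold-change scale.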

crizotinib = compound: C[C@@H](Oc1cc(-c2cnn(C3CCNCC3)c2)cnc1N)c1c(Cl)ccc(F)c1Cl [crizotinib]
Summary of the method: as §1

[2] = compound: C[C@@H]1COCCN1C2=NC(=NC(=C2)C3(CC3)S(=O)(=O)C)C4=C5C=CNC5=CC=C4
Summary of the method: as §1

[3] = compound: C[C@H](C1=CC=C(C=C1)C(=O)NC2=C3C=CNC3=NC=C2)N
Summary of the method: as §1

duvelisib = compound: C[C@H](Nc1ncnc2nc[nH]c12)c1cc2cccc(Cl)c2c(=O)n1-c1ccccc1 [duvelisib]
Summary of the method: as §1

gandotinib = compound: Cc1cc(Nc2cc(CN3CCOCC3)c3nc(C)c(Cc4ccc(Cl)cc4F)n3n2)n[nH]1 [gandotinib]
Summary of the method: as §1

tozasertib = compound: Cc1cc(Nc2cc(N3CCN(C)CC3)nc(Sc3ccc(NC(=O)C4CC4)cc3)n2)n[nH]1 [tozasertib]
Summary of the method: as §1

[4] = compound: Cc1cc(SCc2sc(-c3ccc(C(F)(F)F)cc3)nc2C)ccc1OCC(=O)O
Summary of the method: as §1

doramapimod = compound: Cc1ccc(-n2nc(C(C)(C)C)cc2NC(=O)Nc2ccc(OCCN3CCOCC3)c3ccccc23)cc1 [doramapimod]
Summary of the method: as §1

ispinesib = compound: Cc1ccc(C(=O)N(CCCN)[C@@H](c2nc3cc(Cl)ccc3c(=O)n2Cc2ccccc2)C(C)C)cc1 [ispinesib]
Summary of the method: as §1

bafetinib = compound: Cc1ccc(NC(=O)c2ccc(CN3CC[C@H](N(C)C)C3)c(C(F)(F)F)c2)cc1Nc1nccc(-c2cncnc2)n1 [bafetinib]
Summary of the method: as §1

[5] = compound: Cc1cccc(CC(=O)N2CCc3c2ccc(-c2cn(C)c4ncnc(N)c24)c3F)n1
Summary of the method: as §1

nilotinib = compound: Cc1cn(-c2cc(NC(=O)c3ccc(C)c(Nc4nccc(-c5cccnc5)n4)c3)cc(C(F)(F)F)c2)cn1 [nilotinib]
Summary of the method: as §1

[6] = compound: Cc1nc(Nc2n[nH]c3c2CN(C(=O)N[C@H](CN(C)C)c2ccccc2)C3(C)C)c2sccc2n1
Summary of the method: as §1

dasatinib = compound: Cc1nc(Nc2ncc(C(=O)Nc3c(C)cccc3Cl)s2)cc(N2CCN(CCO)CC2)n1 [dasatinib]
Summary of the method: as §1

[7] = compound: Cc1ncc(-c2ccnc(Nc3ccc(S(C)(=O)=O)cc3)n2)n1C(C)C
Summary of the method: as §1

[8] = compound: Cn1cc(-c2ccc3c(c2)CCN3C(=O)Cc2cccc(C(F)(F)F)c2)c2c(N)ncnc21
Summary of the method: as §1

[9] = compound: Cn1cc(-c2ccc3nnc(C(F)(F)c4ccc5ncccc5c4)n3n2)cn1
Summary of the method: as §1

tipifarnib = compound: Cn1cncc1[C@@](N)(c1ccc(Cl)cc1)c1ccc2c(c1)c(-c1cccc(Cl)c1)cc(=O)n2C [tipifarnib]
Summary of the method: as §1

mubritinib = compound: FC(F)(F)c1ccc(/C=C/c2nc(COc3ccc(CCCCn4ccnn4)cc3)co2)cc1 [mubritinib]
Summary of the method: as §1

Sequence of UniProt Q99496 (Q99496 whole entry, looked up): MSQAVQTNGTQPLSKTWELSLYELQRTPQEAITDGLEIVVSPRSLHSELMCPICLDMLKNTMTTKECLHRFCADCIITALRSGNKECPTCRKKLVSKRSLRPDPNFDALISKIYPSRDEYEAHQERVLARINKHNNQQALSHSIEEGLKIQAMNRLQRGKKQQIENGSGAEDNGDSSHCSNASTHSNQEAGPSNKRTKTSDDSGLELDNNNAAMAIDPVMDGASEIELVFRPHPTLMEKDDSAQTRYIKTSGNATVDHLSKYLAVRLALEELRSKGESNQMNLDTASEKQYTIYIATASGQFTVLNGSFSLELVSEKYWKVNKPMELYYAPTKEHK
Sequence of UniProt O75116 (O75116 whole entry, looked up): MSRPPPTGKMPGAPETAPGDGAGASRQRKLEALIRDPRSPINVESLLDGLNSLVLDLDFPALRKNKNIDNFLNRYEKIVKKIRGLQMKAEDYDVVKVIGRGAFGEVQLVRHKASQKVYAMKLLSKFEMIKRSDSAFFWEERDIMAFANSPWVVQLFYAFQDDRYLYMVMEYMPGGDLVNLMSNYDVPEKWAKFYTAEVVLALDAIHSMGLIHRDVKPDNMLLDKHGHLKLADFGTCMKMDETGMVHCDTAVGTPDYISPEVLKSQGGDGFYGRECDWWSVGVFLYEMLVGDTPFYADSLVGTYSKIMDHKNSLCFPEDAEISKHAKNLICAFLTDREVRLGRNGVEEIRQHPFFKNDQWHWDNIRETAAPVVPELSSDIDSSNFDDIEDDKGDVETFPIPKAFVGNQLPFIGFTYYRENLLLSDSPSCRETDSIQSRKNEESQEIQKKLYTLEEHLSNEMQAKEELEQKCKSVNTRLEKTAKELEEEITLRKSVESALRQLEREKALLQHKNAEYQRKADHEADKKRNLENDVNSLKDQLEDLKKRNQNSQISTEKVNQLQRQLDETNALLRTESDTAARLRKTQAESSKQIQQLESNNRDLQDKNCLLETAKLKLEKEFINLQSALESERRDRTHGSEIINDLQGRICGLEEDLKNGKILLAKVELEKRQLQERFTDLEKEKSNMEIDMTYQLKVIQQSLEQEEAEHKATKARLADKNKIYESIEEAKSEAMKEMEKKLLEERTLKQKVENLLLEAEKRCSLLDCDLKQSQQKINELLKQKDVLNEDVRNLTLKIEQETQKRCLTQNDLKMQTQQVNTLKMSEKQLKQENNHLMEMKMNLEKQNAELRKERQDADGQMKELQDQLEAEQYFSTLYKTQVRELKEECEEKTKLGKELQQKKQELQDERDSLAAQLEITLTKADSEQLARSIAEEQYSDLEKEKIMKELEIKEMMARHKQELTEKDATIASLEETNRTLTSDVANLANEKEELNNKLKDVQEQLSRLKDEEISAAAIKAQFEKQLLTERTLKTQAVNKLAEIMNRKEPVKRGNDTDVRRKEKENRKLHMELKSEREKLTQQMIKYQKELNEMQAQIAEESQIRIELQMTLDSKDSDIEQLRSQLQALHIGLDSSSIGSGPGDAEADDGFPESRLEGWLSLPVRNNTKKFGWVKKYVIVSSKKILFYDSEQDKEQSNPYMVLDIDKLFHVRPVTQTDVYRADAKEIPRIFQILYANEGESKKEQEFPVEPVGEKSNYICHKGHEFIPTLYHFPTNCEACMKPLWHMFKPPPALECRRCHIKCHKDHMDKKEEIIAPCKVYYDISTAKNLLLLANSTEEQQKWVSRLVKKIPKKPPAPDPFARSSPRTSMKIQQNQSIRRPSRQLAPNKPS
Sequence of UniProt Q06609 (Q06609 whole entry, looked up): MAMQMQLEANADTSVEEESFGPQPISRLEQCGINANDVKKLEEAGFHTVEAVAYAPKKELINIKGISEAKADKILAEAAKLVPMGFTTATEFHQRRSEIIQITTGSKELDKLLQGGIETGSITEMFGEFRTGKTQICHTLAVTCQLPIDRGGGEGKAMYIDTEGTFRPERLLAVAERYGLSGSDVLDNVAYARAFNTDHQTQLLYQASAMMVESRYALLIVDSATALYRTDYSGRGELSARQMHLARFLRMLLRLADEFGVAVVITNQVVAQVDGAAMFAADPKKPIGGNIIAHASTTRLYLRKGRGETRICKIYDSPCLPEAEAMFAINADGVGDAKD
Sequence of UniProt Q04206 (Q04206 whole entry, looked up): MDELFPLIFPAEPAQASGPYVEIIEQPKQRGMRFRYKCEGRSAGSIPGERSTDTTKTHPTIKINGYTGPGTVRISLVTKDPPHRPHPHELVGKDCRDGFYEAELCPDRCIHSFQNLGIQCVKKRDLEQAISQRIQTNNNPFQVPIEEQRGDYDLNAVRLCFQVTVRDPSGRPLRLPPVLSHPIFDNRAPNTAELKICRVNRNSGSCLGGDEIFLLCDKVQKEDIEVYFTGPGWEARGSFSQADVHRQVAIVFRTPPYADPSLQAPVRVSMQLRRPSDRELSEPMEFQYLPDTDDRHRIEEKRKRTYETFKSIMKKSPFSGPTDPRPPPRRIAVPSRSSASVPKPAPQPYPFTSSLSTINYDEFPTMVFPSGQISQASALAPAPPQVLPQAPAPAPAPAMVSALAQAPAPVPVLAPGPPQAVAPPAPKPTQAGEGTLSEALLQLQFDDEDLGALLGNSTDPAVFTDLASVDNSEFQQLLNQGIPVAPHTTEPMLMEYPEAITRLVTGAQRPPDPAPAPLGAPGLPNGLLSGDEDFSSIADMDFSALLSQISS
Sequence of UniProt Q8WZA2 (Q8WZA2 whole entry, looked up): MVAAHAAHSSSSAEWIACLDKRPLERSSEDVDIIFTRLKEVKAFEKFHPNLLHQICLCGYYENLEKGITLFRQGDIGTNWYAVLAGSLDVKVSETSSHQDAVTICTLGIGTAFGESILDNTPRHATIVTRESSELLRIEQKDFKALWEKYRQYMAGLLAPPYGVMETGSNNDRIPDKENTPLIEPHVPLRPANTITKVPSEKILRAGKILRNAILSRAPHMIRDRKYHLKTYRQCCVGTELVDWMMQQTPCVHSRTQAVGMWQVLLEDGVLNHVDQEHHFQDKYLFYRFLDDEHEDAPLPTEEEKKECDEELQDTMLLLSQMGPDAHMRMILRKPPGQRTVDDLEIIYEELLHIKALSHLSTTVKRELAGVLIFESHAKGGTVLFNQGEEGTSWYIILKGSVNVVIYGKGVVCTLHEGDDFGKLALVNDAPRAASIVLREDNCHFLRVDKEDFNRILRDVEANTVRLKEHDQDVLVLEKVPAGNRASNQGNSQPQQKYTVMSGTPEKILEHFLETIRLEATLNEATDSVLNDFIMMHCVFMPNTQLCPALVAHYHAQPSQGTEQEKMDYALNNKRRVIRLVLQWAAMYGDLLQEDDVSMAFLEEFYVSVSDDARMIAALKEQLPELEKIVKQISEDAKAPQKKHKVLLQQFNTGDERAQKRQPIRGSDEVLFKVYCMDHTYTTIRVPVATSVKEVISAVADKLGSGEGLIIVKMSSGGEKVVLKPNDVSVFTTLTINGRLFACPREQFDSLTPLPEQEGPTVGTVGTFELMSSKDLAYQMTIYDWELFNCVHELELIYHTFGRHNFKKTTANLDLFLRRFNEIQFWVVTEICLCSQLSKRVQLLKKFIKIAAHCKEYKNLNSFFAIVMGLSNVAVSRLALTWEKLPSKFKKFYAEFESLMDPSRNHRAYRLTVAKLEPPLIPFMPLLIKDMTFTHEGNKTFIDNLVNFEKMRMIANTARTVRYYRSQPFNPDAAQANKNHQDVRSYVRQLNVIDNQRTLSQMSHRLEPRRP
Sequence of UniProt P04049 (P04049 whole entry, looked up): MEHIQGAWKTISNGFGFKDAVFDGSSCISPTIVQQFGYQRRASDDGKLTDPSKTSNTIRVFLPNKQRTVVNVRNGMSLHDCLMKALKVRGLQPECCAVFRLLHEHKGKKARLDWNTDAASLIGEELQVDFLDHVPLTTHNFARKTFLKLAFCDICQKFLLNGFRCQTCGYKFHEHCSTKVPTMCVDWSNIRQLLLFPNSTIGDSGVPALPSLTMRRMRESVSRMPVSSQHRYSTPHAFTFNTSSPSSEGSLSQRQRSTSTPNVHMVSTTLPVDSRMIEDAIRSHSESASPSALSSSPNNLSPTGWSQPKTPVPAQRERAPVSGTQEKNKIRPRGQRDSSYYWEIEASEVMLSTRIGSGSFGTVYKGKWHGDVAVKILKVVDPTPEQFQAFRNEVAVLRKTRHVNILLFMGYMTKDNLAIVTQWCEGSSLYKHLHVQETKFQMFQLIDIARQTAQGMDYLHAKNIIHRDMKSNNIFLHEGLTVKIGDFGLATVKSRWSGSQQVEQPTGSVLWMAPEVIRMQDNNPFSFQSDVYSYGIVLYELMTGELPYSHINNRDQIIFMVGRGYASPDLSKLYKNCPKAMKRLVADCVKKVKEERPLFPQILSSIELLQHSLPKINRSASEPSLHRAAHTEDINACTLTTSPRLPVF
Sequence of UniProt Q86UA6 (Q86UA6 whole entry, looked up): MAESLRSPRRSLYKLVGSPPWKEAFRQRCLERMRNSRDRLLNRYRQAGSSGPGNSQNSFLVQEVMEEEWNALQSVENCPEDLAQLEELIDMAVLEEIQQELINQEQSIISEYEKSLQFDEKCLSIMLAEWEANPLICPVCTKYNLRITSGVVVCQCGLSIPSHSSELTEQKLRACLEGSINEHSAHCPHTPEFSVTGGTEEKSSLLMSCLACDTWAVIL
Sequence of UniProt Q99643 (Q99643 whole entry, looked up): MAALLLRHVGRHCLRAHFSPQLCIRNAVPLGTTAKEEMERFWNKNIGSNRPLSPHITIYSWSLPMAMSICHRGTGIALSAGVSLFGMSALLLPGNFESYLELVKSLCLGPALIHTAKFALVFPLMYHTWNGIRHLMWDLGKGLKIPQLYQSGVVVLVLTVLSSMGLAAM
Sequence of UniProt Q9BWJ5 (Q9BWJ5 whole entry, looked up): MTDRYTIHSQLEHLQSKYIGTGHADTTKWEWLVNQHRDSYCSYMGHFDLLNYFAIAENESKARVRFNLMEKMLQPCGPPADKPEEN

Target | log2 fold change [1] | log2 fold change (crizotinib) | log2 fold change [2] | log2 fold change [3] | log2 fold change (duvelisib) | log2 fold change (gandotinib) | log2 fold change (tozasertib) | log2 fold change [4] | log2 fold change (doramapimod) | log2 fold change (ispinesib) | log2 fold change (bafetinib) | log2 fold change [5] | log2 fold change (nilotinib) | log2 fold change [6] | log2 fold change (dasatinib) | log2 fold change [7] | log2 fold change [8] | log2 fold change [9] | log2 fold change (tipifarnib) | log2 fold change (mubritinib)
RAD51 (UniProt Q06609) | 0.005 | -0.061 | -0.079 | -0.019 | 0.108 | 0.01 | -0.026 | -0.005 | -0.025 | -0.009 | -0.002 | 0.021 | -0.082 | -0.006 | -0.009 | 0.04 | 0.037 | 0.003 | 0.11 | -0.017
RELA (UniProt Q04206) | 0.03 | 0.036 | 0.005 | -0.029 | 0.018 | -0.086 | 0.059 | 0.055 | – | 0.017 | -0.04 | 0.006 | -0.023 | -0.295 (active) | – | -0.031 | 0.04 | -0.047 | -0.04 | 0.044
RNASET2 (UniProt O00584) | 0.033 | -0.35 (active) | 0.027 | 0.08 | 0.045 | 0.01 | -0.011 | -0.037 | -0.013 | -0.149 | -0.261 (active) | -0.006 | 0.016 | -0.002 | -0.031 | -0.034 | -0.065 | 0.027 | 0.067 | 0.021
RNASEH2A (UniProt O75792) | 0.106 | -0.134 | -0.045 | -0.032 | 0.011 | 0.156 | -0.028 | 0.029 | -0.023 | -0.001 | -0.111 | -0.303 (active) | -0.025 | 0.024 | -0.159 | -0.047 | 0.056 | 0.038 | -0.003 | 0.059
RSL1D1 (UniProt O76021) | -0.146 | 0.037 | -0.33 | 0.456 | -0.169 | 0.146 | 0.066 | -0.037 | 0.312 | 0.251 | 0.288 | -0.027 | 0.117 | 0.109 | 0.239 | 0.264 | -0.427 | -0.18 | 0.15 | -0.244
RNF2 (UniProt Q99496) | 0.008 | -0.028 | -0.013 | -0.105 | -0.033 | -0.091 | 0.149 | 0.073 | -0.093 | – | -0.102 | 0.022 | 0.065 | -0.214 | -0.106 | 0.061 | -0.005 | – | -0.026 | -0.031
RBM27 (UniProt Q9P2N5) | 0.006 | 0.021 | 0.026 | -0.174 | 0.001 | -0.019 | 0.027 | 0.09 | -0.035 | -0.122 | 0.007 | 0.078 | 0.019 | -0.91 (active) | -0.07 | -0.07 | 0.053 | 0.041 | -0.005 | 0.023
RAPGEF4 (UniProt Q8WZA2) | 0.115 | 0.051 | 0.04 | -0.061 | 0.07 | – | -0.107 | -0.139 | 0.097 | – | -0.075 | – | – | – | 0.088 | – | 0.201 | – | – | 0.038
SDHC (UniProt Q99643) | -0.304 | 0.08 | 0.457 (active) | -0.045 | 0.155 | -0.023 | 0.042 | -0.111 | -0.086 | 0.047 | 0 | -0.127 | 0.007 | 0.068 | 0.028 | -0.056 | -0.011 | -0.024 | 0.211 | 0.02
RPL38 (UniProt P63173) | -0.039 | -0.069 | -0.258 (active) | 0.077 | -0.064 | 0.144 | -0.017 | -0.008 | 0.017 | -0.093 | 0.089 | 0.01 | 0.026 | 0.155 | 0.057 | -0.003 | -0.023 | -0.022 | -0.021 | 0.006
RAF1 isoform 2 (UniProt P04049) | 0.023 | -0.305 | -0.135 | -0.092 | 0.068 | 0.131 | 0.093 | 0.035 | 0.133 | -0.145 | -0.062 | -0.168 | – | – | -0.191 | – | 0.181 | -0.144 | -0.185 | -0.286
RPAIN isoform 8 (UniProt Q86UA6) | -0.024 | 0.144 | 0.385 | -0.039 | 0.123 | – | 0.07 | 0.078 | -0.04 | -0.155 | -0.064 | – | – | – | -0.043 | – | -0.022 | -0.142 | -0.042 | –
SHROOM2 (UniProt Q13796) | 0.093 | 0.005 | 0.013 | -0.099 | 0.059 | 0.397 | -0.195 | -0.233 | 0.008 | – | -0.091 | -0.02 | 0.082 | 0.011 | 0.166 | -0.043 | 0.163 | – | -0.022 | 0.258
RRP9 (UniProt O43818) | -0.05 | 0.084 | -0.2 | 0.031 | -0.029 | 0.056 | 0.121 | -0.054 | 0.063 | 0.12 | -0.02 | -0.103 | 0.046 | -0.042 | 0.106 | -0.107 | -0.062 | -0.102 | 0.074 | -0.046
SF3B5 (UniProt Q9BWJ5) | 0.027 | -0.012 | 0.176 | – | 0.358 | 0.087 | -0.152 | 0.002 | -0.089 | – | -0.115 | -0.056 | 0.029 | 0.008 | -0.189 | -0.064 | – | – | -0.018 | -0.043
ROCK2 (UniProt O75116) | 0.033 | -0.041 | 0.026 | 0.392 (active) | 0.025 | -0.049 | -0.035 | 0.004 | 0.007 | -0.049 | -0.033 | -0.006 | -0.05 | -0.202 | -0.064 | 0.009 | -0.091 | 0.014 | -0.008 | 0.013
REEP4 (UniProt Q9H6H4) | -0.015 | -0.148 | -0.027 | 0.02 | -0.013 | 0.001 | -0.111 | 0.02 | 0.06 | -0.275 (active) | 0.021 | 0.127 | -0.017 | -0.077 | -0.079 | 0.067 | -0.052 | -0.056 | -0.109 | -0.04

Reference: the supplement of paper PMC10849652
